# M1 ag parental = M1 agonist counterscreen hit in parental CHO-K1 cells; Fluo-8 calcium fluorescence; scaled to maximal ATP response, vehicle zero; activation, % at 3 µM; hit rate 0.48% among 360,000; AID 602248; in the data active = activation above about 15%;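 note: untransfected CHO-K1 host cells lacking M1 receptor as counterscreen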
# M1 PAM parental = nonselective activator or artifact in parental CHO-K1 calcium assay; hit rate 0.02% among 360,000; activation, % at 3 µM; AID 602247; ATP EC20, Fluo-8 calcium fluorescence; 0% at ATP EC20, 100% at ATP max;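 active = activation above the run cutoff, the mean activation of all test compounds plus 3 SD, cut at about 40% in these data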;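 note: peak over basal fluorescence ratio in a 140 s read after ATP addition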
# CHRM1 antagonist = antagonists of human M1 muscarinic receptor; P11229; CHO-K1 hM1, Fluo-8 calcium fluorescence, ACh EC80 antagonist; inhibition, % at 3 µM; hit rate 1.3% among 360,000;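 active = percent inhibition above its own plate's cutoff, namely the mean of that plate's compound wells plus 3 SD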;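 note: peak over basal fluorescence ratio during 140 s after agonist addition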
# Target sequence (P11229 whole entry, looked up): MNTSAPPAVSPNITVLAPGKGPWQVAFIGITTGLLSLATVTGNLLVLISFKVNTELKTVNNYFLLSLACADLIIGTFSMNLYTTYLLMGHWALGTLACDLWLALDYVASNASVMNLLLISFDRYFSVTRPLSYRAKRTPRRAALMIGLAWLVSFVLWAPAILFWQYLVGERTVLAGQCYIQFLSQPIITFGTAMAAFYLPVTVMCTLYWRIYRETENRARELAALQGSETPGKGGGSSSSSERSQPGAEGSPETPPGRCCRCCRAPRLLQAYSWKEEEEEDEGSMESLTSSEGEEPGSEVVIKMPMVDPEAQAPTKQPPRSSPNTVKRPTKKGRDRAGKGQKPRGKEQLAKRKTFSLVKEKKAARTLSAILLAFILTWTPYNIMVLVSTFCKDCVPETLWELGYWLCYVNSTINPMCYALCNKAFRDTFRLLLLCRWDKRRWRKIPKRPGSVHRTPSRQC
# CHRM1 agonist = human M1 muscarinic receptor agonism; activation, % at 3 µM; hit rate 0.33% among 360,000; P11229; AID 588814; CHO-K1 hM1, Fluo-8 calcium fluorescence, agonist mode; 0% DMSO, 100% acetylcholine EC100;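 active = activation above the run's mean compound activation plus 3 SD, cut at about 16% in these data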;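 note: peak over basal fluorescence ratio within a 140 s kinetic read after compound addition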
# CHRM1 PAM = potentiates human M1 receptor response to acetylcholine | P11229 | CHO-K1 hM1, Fluo-8 calcium fluorescence, ACh EC20; 0% = ACh EC20, 100% = maximal ACh | activation, % at 3 µM | hit rate 0.088% among 360,000 | AID 588819; in the data active = activation above about 19%, passing the limit was not always enough
# CHO-K1 Ca antag = M1 antagonist counterscreen hit in parental CHO-K1 cells; ATP-induced calcium, Fluo-8 fluorescence; inhibition, % at 3 µM; hit rate 0.6% among 360,000; AID 602250;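 active = inhibition above a per-plate cutoff, the plate's mean sample inhibition plus 3 SD, cut at about 24% in these data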
# Numbers stand for hits; i = inactive; ! = a repeat was not active. In the library only some 2.3% were active in any assay of this set; here they are far more common.
SMILES,M1 ag parental,M1 PAM parental,CHRM1 antagonist,CHRM1 agonist,CHRM1 PAM,CHO-K1 Ca antag
CN(C)c1ccc(-c2csc(C(O)c3ccc(F)c(F)c3)n2)cc1 (centres undefined),34.8,i,42.2,41.7,i,23.8
O=C(NCC(Cl)c1ccc2ccccc2c1)c1c(F)cccc1F (centres undefined),19.7,i,i,i,i,i
N#CCC(=O)N1CCN(C(c2ccccc2)c2ccccc2)CC1,i,i,i,i,i,i
O=C(O)C1CCC(CNCc2ccccc2Cl)CC1 (centres undefined),i,i,i,i,i,i
CN1CCN(NC(=O)c2c(-c3ccccc3)sc3ccccc23)CC1,i,i,i,i,i,i
COc1ccc(C(=O)CN2C(=O)NC3(CCCCC3)C2=O)cc1OC,19,i,i,i,i,i
CCN(CC)CC(C)(C)COC(=O)c1oc2ccccc2c1C,i,i,32.5,i,i,i
O=[N+]([O-])c1ccc(/C=C/C2=NN(c3ccccc3)C(c3ccco3)C2)o1 (centres undefined),38.4,i,60.0,66.2,i,39.0
O=C(c1ccc(NS(=O)(=O)c2ccccc2)cc1)N1CCOCC1,i,i,i,i,i,i
O=C(NC(=S)Nc1ccc(CN2CCOCC2)cc1)c1ccc(-c2cccc(Cl)c2)o1,i,i,58,i,i,i
CC(=O)N1CCN(C(=O)c2ccc(OC3CCN(CCc4ccccc4)CC3)cc2)CC1,i,i,37,i,i,i
O=C(Nc1ccccc1)Nc1ccc(F)c([N+](=O)[O-])c1,15,i,i,i,i,i
CCCC1CC(C)(C(=O)CSc2n[nH]c(-c3ccccc3)n2)OC1=O (centres undefined),i,i,30.1,i,i,i
FC(F)Oc1ccc(-c2c[n+]3c(n2-c2ccccc2)CCCCC3)cc1,i,i,i,i,i,i
CC1CN(C)C(C)C/C1=N\Oc1ccc([N+](=O)[O-])cc1 (centres undefined),i,i,i,i,i,i
CC(=O)Nc1ccc(OCC(O)CN2CCN(S(=O)(=O)c3ccc(NC(C)=O)cc3)CC2)cc1 (centres undefined),i,i,i,i,i,i
CCOC(=O)C1CCN(Cc2ccc(C(=O)OC)cc2)CC1,i,i,67,43,i,i
O=C(CCN1C(=O)/C(=C\c2ccccc2)SC1=S)N1CCCCC1,15,i,i,i,i,i
Cn1c(CC(=O)Nc2ccccc2F)nnc1SCC(=O)NC1=NCCS1,i,i,i,i,i,i
CCc1ccc2c(c1)C(=O)C(=O)N2CCS(=O)(=O)c1ccccc1,i,i,i,i,i,i
COc1ccc(C(=O)NC2CC3CCCC(C2)N3Cc2ccccc2)cc1 (centres undefined),i,i,i,i,i,i
CN(C)CCC(=O)N1c2ccccc2Sc2ccc(Cl)cc21,i,i,99,i,i,i
CN(CC(=O)Nc1ccc(F)cc1)C(=O)COc1ncnc2ccccc12,i,i,100.6,i,i,i
CCOC(=O)C1CCN(C(=O)COC(=O)C2CCN(S(=O)(=O)c3ccc(C)c(C)c3)CC2)CC1,i,i,i,i,i,i
O=C1NC(=O)C2(N1)C(=O)c1cccc3cccc2c13 (centres undefined),99.8,i,i,49.0,i,i
SMILES,M1 ag parental,M1 PAM parental,CHRM1 antagonist,CHRM1 agonist,CHRM1 PAM,CHO-K1 Ca antag
CCN(CC)CCNC(=O)c1ccc(NC(=O)c2cccc(S(=O)(=O)N3CCc4ccccc43)c2)cc1,i,i,100.2,i,i,i
C=CCn1c(-c2ccc(S(=O)(=O)N3CCOCC3)cc2)csc1=Nc1ccccc1,i,i,i,i,i,i
c1ccc(-c2cc(NCCN3CCCCC3)c3ccccc3n2)cc1,i,i,i,i,i,i
COc1ccnc2c1c(=O)n(Cc1cccc(Cl)c1)c(=O)n2C,i,i,i,i,i,i
COc1ccc(CN2CCCC(C(=O)Nc3cccc(-n4cccn4)c3)C2)cc1 (centres undefined),i,i,i,i,i,i
COc1ccc2[nH]c(=O)c(CN(Cc3cccs3)S(=O)(=O)c3c(C)ccc4nsnc34)cc2c1,i,i,44.5,i,i,i
Cc1noc(C)c1COc1cccc(C(=O)OC(C)C(=O)Nc2c(C)n(C)n(-c3ccccc3)c2=O)c1 (centres undefined),i,i,i,i,i,i
COc1cc(/C=N/Nc2nc(N3CCCC3)nc(N3CCCC3)n2)ccc1OCc1ccccc1F,i,i,i,i,i,i
COC(=O)c1ccccc1NC(=O)COc1ccc2c(c1)OCO2,i,i,i,i,i,29.7
O=C(Nc1ccc(-c2nc3cccnc3s2)cc1)c1ccc(Cl)nc1,20.8,i,i,i,i,i
CCOC(=O)c1sc(=S)n(-c2ccccc2Cl)c1C,i,i,52.0,i,i,i
COc1ccc(Cc2c(-c3ccc(Cl)cc3)nc3c(C)cc(Br)cn23)c(C)c1,i,i,i,i,i,i
O=C(NCCO)N1c2ccccc2Sc2ccccc21,i,i,i,i,i,i
Cc1ccc(-c2nc(P(=O)(c3ccccc3)c3ccccc3)c(N3CCOCC3)o2)cc1,i,i,i,i,i,i
CCOC(=O)c1sc2nc(C)nc(NC3CCC(O)CC3)c2c1C (centres undefined),i,i,i,i,i,i
COc1ccccc1N(C)S(=O)(=O)c1ccc(C(=O)Nc2cccc(S(=O)(=O)N3CCOCC3)c2)cc1,i,i,38,i,i,i
CCOC(=O)c1ccc(NC(=O)NC2CC3CCC(C2)N3)cc1 (centres undefined),i,i,59.5,i,i,i
CC(C)[C@@H]1CN=C(N)N1C[C@@H]1CCCN1C[C@H](C)N1C[C@@H](Cc2ccccc2)N(CCc2ccc(Cl)c(Cl)c2)C1=N,i,i,45.8,i,i,i
C[C@H](CO)N1C[C@H](C)[C@@H](CN(C)S(=O)(=O)c2ccccc2)OCc2cnnn2CCCC1=O,i,i,i,i,i,i
CC(/C=N/n1c(-c2n[nH]c3c2CCC3)n[nH]c1=S)=C\c1ccco1,i,i,67.1,i,i,i
CC1CCCC(C)N1CCCNC(=O)C1CCCN(S(=O)(=O)N2CCCCC2)C1 (centres undefined),i,i,i,i,i,i
O=C(O)c1cc(Cl)ccc1-c1ccc(/C=C/c2cc(C(F)(F)F)[nH]c(=O)n2)o1,26,i,i,i,i,i
CCN(CC)C(=O)C1=C(C)N(CCC2=CCCCC2)C(=O)C(CC(=O)NCC2CCCCC2)C1 (centres undefined),i,i,i,i,i,24.7
Cc1ccc(C2C(C#N)=C(N)SC(N)=C2C#N)c(C)c1,i,i,i,20,i,i
